# Source: PubChem BioAssay AID504454 (NMMLSC, 2011)
# The campaign covered roughly 340,000 compounds. About 1,400 (0.41%) were called active.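 Rule for the calls: active = response above a set limit, near 3 SD of response in nonfluorescent compounds (cut at about 42% in these data); inactive = the rest.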 For the sample, actives were picked, then their nearest neighbours and some compounds at random.
# Target: Beta-2 adrenergic receptor (Homo sapiens) (UniProt P07550)
# Assay: agonist-induced loss of surface beta2AR – cell-based, FAP fluorogen, flow cytometry, primary screen (AID 504454)
# Conditions: Am2.2-beta2AR cells, FAP receptor internalization, active compounds read high, concentration not given here
# Sequence of Beta-2 adrenergic receptor (Homo sapiens) (P07550 whole entry, looked up): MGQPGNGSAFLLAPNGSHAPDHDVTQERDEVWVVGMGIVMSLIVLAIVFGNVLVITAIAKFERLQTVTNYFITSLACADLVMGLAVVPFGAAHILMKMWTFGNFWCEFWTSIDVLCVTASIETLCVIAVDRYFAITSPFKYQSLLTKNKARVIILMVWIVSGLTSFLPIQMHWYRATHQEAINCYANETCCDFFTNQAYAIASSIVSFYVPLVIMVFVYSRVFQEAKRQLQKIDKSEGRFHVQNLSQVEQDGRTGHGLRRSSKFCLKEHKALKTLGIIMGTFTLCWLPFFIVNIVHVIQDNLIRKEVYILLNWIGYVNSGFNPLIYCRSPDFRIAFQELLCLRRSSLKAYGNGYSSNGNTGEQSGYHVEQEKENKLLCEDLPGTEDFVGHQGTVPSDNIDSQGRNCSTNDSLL
row,Structure (SMILES),response
1,CCOC(=O)C1CCN(CC(=O)Nc2ccc(OC)c(S(=O)(=O)N3CCCCC3)c2)CC1,11.9% (inactive)
2,C#CCOCCOCCOCCNc1nc(N2CCN(C(=O)CCCCCCCCCCNC(=O)[C@H]([C@@H](C)CC)n3cc(CCCCN=C(N)N)nn3)CC2)nc(N2CCN(C(=O)CCCCCCCCCCNC(=O)[C@H](CO)n3cc(CCCSC)nn3)CC2)n1,96.3% (active)
3,O=C(CN1CCN(c2cccc(Cl)c2)CC1)Nc1ccc(S(=O)(=O)N2CCOCC2)cc1,-2.92% (inactive)
4,Nc1cc(N2CCCCCC2)c2nonc2c1[N+](=O)[O-],7.26% (inactive)
5,Cc1ccc(S(=O)(=O)N(CC(=O)NN=C2CCN(C)CC2)c2ccc(F)cc2)cc1,-3.48% (inactive)
6,Cc1ccc(-c2nnc(SCC(=O)N/N=C/c3cccs3)n2-c2ccc(C)cc2)cc1,-11.9% (inactive)
7,O=S(=O)(NCCSc1ccccn1)c1ccc(Cl)cc1,-2.74% (inactive)
8,CC(NC(=O)c1ccccc1C(=O)O)c1ccc(-n2ccnc2)cc1 (centres undefined),-8.08% (inactive)
9,CC(Cc1cccs1)NC(=O)c1cccc(Cl)c1 (centres undefined),5.14% (inactive)
10,CCCOc1ccc(C(=O)C(CCC(CNCC)C(=O)c2ccc(OCCC)cc2)CNCC)cc1 (centres undefined),46.1% (active)
11,Cc1ccc(N2C(=O)CC(N3CCSCC3)C2=O)c(C)c1 (centres undefined),-0.71% (inactive)
12,CCN(CC)Cc1csc2ccc(Br)cc12,5.63% (inactive)
13,COc1ccc(CCNC(=O)C2CCN(c3nn4c(=O)cc(C)nc4s3)CC2)cc1OC,2.26% (inactive)
14,CC(=O)Nc1ccc(S(=O)(=O)N2CCN(CCCOc3cc(C)ccc3C)CC2)cc1,3.77% (inactive)
15,CCCCCc1ccc(-c2ccc(C(=O)O)cc2)nc1,-1.17% (inactive)
16,CCCCNc1c(-c2cccc(Sc3ccc(OC)cc3)c2)nc2ccccn12,45% (active)
17,COc1ccc(C[C@H]2CN3C(=NC[C@H]3C)N2CCNC(=O)CCC2CCCCC2)cc1,8.82% (inactive)
18,O=C(Nc1ccc([N+](=O)[O-])cc1)C1CC12CCC2 (centres undefined),-2.03% (inactive)
19,NC(N)=Nc1nc(-c2ccccc2)c2cc(Cl)ccc2n1,8.97% (inactive)
20,C#CCOCCOCCOCCNc1nc(N2CCN(C(=O)C([C@@H](C)O)n3cc([C@@H](N)CCCCN)nn3)CC2)nc(N2CCN(C(=O)[C@H](CCCCN)n3cc(CN)nn3)CC2)n1 (some centres undefined),1.85% (inactive)
21,O=C(c1ccccc1)c1ccc2nc(N3CCCCC3)c3nncn3c2c1,-11.4% (inactive)
22,C#CCOCCOCCOCCNc1nc(N2CCN(C(=O)CCCCCCCCCCNC(=O)[C@H](CCCCN)n3cc(C)nn3)CC2)nc(N2CCN(C(=O)CCCCCCCCCCNC(=O)[C@H](CO)n3cc(CCCSC)nn3)CC2)n1,77% (active)
23,C=CCOc1ccc(/C=C2/C(=O)ON=C2C)cc1OCC,4.94% (inactive)
24,CC1(C)C=Cc2c(ccc3c2OC[C@@H](c2ccc(O)cc2O)C3)O1,45% (active)
25,O=C(/C=C/c1ccco1)NC(=S)N1CCCCC1,88.5% (active)

row,Structure (SMILES),response
1,COc1ccc(CC(=O)Nc2nc(-c3ccc(F)c(F)c3)cs2)cc1OC,44% (active)
2,O=C(O)c1cc(S(=O)(=O)Nc2ccc3cn[nH]c3c2)ccc1Br,7.91% (inactive)
3,COc1ccc(CCNC(=O)CCc2ccccc2O)cc1OC,0.69% (inactive)
4,C/C(=N\N)c1c(-c2ccccc2)c2cc(Br)ccc2[nH]c1=O,-0.61% (inactive)
5,Cc1cnc(C)c(N2CCN(C(=O)C3CCC(=O)N(CCc4cccc(F)c4)C3)CC2)n1 (centres undefined),-4.11% (inactive)
6,CCOC(=O)/C(C#N)=C/c1ccc(OCC(=O)Nc2ccccc2)c(OC)c1,46.3% (active)
7,NC(=O)C1CCN(C(=O)/C(=C/c2ccco2)NC(=O)c2ccccc2)CC1,1.8% (inactive)
8,CC(C)(CSc1nncn1/N=C/c1ccco1)NS(=O)(=O)c1ccc(Cl)cc1,45.9% (active)
9,CCC(C)(C)NC(=O)CN(C(=O)C(=O)Nc1ccc2c(c1)OCCO2)C(C)(C)CC,0.65% (inactive)
10,COCCNC(=O)C1CCN(S(=O)(=O)c2ccc3c(c2)OCCO3)CC1,-3.08% (inactive)
11,CCOC(=O)c1cnc2c(c(C)nn2CC)c1Cl,0.74% (inactive)
12,CC(C)(C)NC(=O)CN(C(=O)c1ccc(Cl)nc1)c1cccc2ccccc12,1.65% (inactive)
13,Cc1nc2ccccc2c(C)c1C(=O)c1ccc(F)cc1,1.92% (inactive)
14,COc1ccccc1/C=C/C(=O)NC(=S)N1CCOCC1,-6.28% (inactive)
15,CN(CCCNC(=O)CN1C(=O)CC(C)(C)S(=O)(=O)c2ccccc21)C1CCCCC1,-2.22% (inactive)
16,CCN1CCC(=NNC(=O)c2ccc(C)c([N+](=O)[O-])c2)CC1,2.52% (inactive)
17,CCN1CCC2(CC1)N=C(c1ccc(F)cc1)C(=S)N2C(=O)c1ccc(C)cc1,85.6% (active)
18,COc1ccc2c(c1OC)C(=O)N(c1ccc(O)cc1)C2,5.16% (inactive)
19,O=C(CN1C(=O)C2C3C=CC(C3)C2C1=O)NCC1COc2ccccc2O1 (centres undefined),1.48% (inactive)
20,O=[N+]([O-])/C=C/c1ccc2c(ccn2Cc2ccccc2)c1,48.2% (active)
21,COCCCn1c(SCc2cccc(OC)c2)nc2cc(OC)c(OC)cc2c1=N,7.49% (inactive)
22,O=C(COc1cccnc1[N+](=O)[O-])Nc1ccc(Cl)cc1F,-3.75% (inactive)
23,CCOC(=O)c1c(-c2ccccc2)oc2ccc(OCC(=O)NN)cc12,27.5% (inactive)
24,C=CCNC(=O)C1CC=CCC1C(=O)O (centres undefined),-0.29% (inactive)
25,CCOc1ccccc1N1C(=O)CC(Sc2nccc(C)n2)C1=O (centres undefined),47.5% (active)

row,Structure (SMILES),response
1,CSc1ccc(CNC(=O)c2ccc(NC(=O)C3=CSCCO3)cc2)cc1,98.2% (active)
2,CCc1ccccc1NC(=O)[C@@H]1CCC(=O)N1C1OC(=O)c2c1ccc(OC)c2OC (some centres undefined),11.2% (inactive)
3,Cc1cc(C)c(C2C3=C(Nc4c2c(C)nn4-c2ccccn2)c2ccccc2C3=O)c(C)c1 (centres undefined),69.5% (active)
4,CC(=O)Nc1ccc(NC(=O)COC(=O)c2ccccc2C(=O)c2ccccc2)cc1,-9.28% (inactive)
5,COc1cc(/C=C2\SC(=O)NC2=O)ccc1OCc1ccc(Cl)nc1,12.6% (inactive)
6,COc1cc(/C=C2/C(=O)ON=C2C)ccc1OCc1ccccc1F,88.8% (active)
7,COc1ccccc1NC(=O)Nc1nc(CC(=O)Nc2ccccc2F)cs1,1.09% (inactive)
8,COC(=O)c1ccc(Sc2ccc(F)cc2)c(N)c1,-3.98% (inactive)
9,CCCCN=C1N/C(=C\c2ccco2)C(=O)N1c1ccccc1,0.77% (inactive)
10,Cc1cc(C)c(S(=O)(=O)n2cc(C(C)C(N)C(=O)O)c3ccccc32)c(C)c1 (centres undefined),3.12% (inactive)
11,O=C1C(=O)N(CC2COc3ccccc3O2)c2ccccc21 (centres undefined),45.6% (active)
12,CCN(CC)S(=O)(=O)c1ccc(N2CCCC2)c(NC(=O)c2ccc([N+](=O)[O-])o2)c1,5.38% (inactive)
13,CCN(CC(=O)Nc1ccccc1C(F)(F)F)C(=O)CSCc1c(C)noc1C,-3.25% (inactive)
14,COc1cccc(OC)c1C(=O)OCC(=O)/C(C#N)=C(\C)N,13.3% (inactive)
15,O=C(Nc1cccnc1)c1ccc(Cl)cc1[N+](=O)[O-],0.76% (inactive)
16,CC(=O)Nc1ccc(NC(=O)C(C)OC(=O)c2ccccc2C(=O)c2ccc(Cl)c([N+](=O)[O-])c2)cc1 (centres undefined),20.8% (inactive)
17,COc1ccc(-n2c(=O)[nH]c3cc(C(=O)NCCc4ccc(OC)c(OC)c4)ccc3c2=O)c(OC)c1,2.93% (inactive)
18,CCCOc1ccc(C2c3c(oc4cc(C)c(C)cc4c3=O)C(=O)N2CCCN2CCOCC2)cc1 (centres undefined),-4.95% (inactive)
19,COc1ccnc(Oc2ccccc2)c1-c1ncn[nH]1,1.34% (inactive)
20,C#CCOCCOCCOCCNc1nc(N2CCN(C(=O)Cn3cc(CCO)nn3)CC2)nc(N2CCN(C(=O)[C@H](CCCCN)n3cc(CCCC)nn3)CC2)n1,0.16% (inactive)
21,CC1=C(C)CC(C(=O)NNC(=O)c2ccccc2O)C(C(=O)O)C1 (centres undefined),-13% (inactive)
22,O=c1[nH]c(=S)[nH]c(O)c1/C=C1\C=Nc2ccccc21,57.7% (active)
23,Cc1ccc(NC(=O)COc2ccc(/C=C3/NC(=O)NC3=O)cc2)cc1,7.62% (inactive)
24,COC(CNC(=O)Cn1ncc2ccsc2c1=O)OC,1.39% (inactive)
25,COc1ccc(OC)c(CCNC(=O)CCn2ccc3cc(S(=O)(=O)N4CCCC4)ccc32)c1,1.18% (inactive)

row,Structure (SMILES),response
1,O=C(O)CCCn1cc(NC(=O)COc2cccc(Cl)c2)cn1,15.6% (inactive)
2,Cc1nc(-c2ccc(Cl)cc2)sc1C1(C)CC(c2ccc(Br)cc2)=NO1 (centres undefined),-4.06% (inactive)
3,O=C(Nc1ccc(Br)cc1)C1CCC(=O)N1Cc1ccccc1Cl (centres undefined),-2.28% (inactive)
4,O=C(Cn1nc(Cc2cccnc2)c2ccccc2c1=O)NCC1CCCO1 (centres undefined),-13.8% (inactive)
5,COc1ccc2c(c1OC)C(=O)OC2Nc1nc(-c2ccccc2)cs1 (centres undefined),43.4% (active)
6,COc1cc(O)c2c(=O)c3c(O)c(O)ccc3oc2c1OC,27.1% (inactive)
7,CC(C)NC(=O)COCc1cc(-c2ccc3c(c2)OCO3)on1,-5.4% (inactive)
8,CSc1ccc(CCNC(=O)C2CCN(c3nnc(-n4cccc4)s3)CC2)cc1,77.9% (active)
9,CSc1ccc(S(=O)(=O)NCC(=O)OCC(=O)NC2(C#N)CCCCC2)cc1[N+](=O)[O-],5.12% (inactive)
10,COc1cc(OC)cc(C(=O)NNC(=O)CCOc2ccccc2OC)c1,4.38% (inactive)
11,Cn1c(=O)oc2cc(S(=O)(=O)NCCC(=O)NCc3ccccc3Cl)ccc21,0.87% (inactive)
12,CC(C)OC(=O)CN1C(=O)C(=O)c2ccccc21,7.48% (inactive)
13,CCCCCCSc1ccc(-c2nc3ccc(Cl)cn3c2NCc2ccccc2)cc1,-5.85% (inactive)
14,CN/C(=C\[N+](=O)[O-])NCCSCc1csc(CN(C)C)n1,-4.88% (inactive)
15,Cc1snc(SCc2c(F)cccc2Cl)c1C#N,-7.91% (inactive)
16,NC(N)=N/N=C/c1ccc(OCc2ccc(Cl)cc2Cl)cc1,59.6% (active)
17,COc1cccc2[nH]c(C(=O)NCCc3ccccc3)cc12,1.88% (inactive)
18,C/C(CC1CC(C)(C)OC1=O)=N/Nc1nc(-c2ccccc2)cs1 (centres undefined),4.49% (inactive)
19,COc1cccc(Cn2cc(/C=N/NC(=O)c3cc(O)cc(O)c3)c3ccccc32)c1,3.63% (inactive)
20,CCCCN(C(=O)c1ccc(OC(F)(F)F)cc1)c1c(N)n(CCC)c(=O)[nH]c1=O,7.36% (inactive)
21,O=C(N/C(=C/c1ccc(Cl)cc1)C(=O)N1CCCCC1)c1ccco1,6.34% (inactive)
22,C#CCOc1ccc(/C=C2/C(=O)ON=C2C)cc1OCC,-1.93% (inactive)
23,O=C(COC(=O)CCc1c[nH]c(=O)[nH]1)Nc1ccccc1Cl,-3.16% (inactive)
24,COc1cc(C(C(=O)NC2CCCC2)N(C(=O)c2ccco2)c2ccccc2C(C)=O)cc(OC)c1OC (centres undefined),2.2% (inactive)
